Only some compounds are listed: those with a hit (about 21% of all), similar ones and a draw of the others.
Sm TGR block: blocks Schistosoma mansoni thioredoxin glutathione reductase; Q962Y6; purified TGR, DTNB reduction, TNB absorbance 405 nm; Potency, µM (highest dose often 114 µM), for the others: at the highest dose activity change, negative = inhibition, hits mostly inhibitors; 360,000 tested, 3% active; further: potency means the concentration at half of the fitted maximal effect; on the % scale 0 is the no-effect control and ±100 the full control effect; nearly all actives have a fitted effect of over 60% in size
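First, TGR (20 nM dispensed) and NADPH were mixed with compound. Second, a 15 min room-temperature incubation followed. Third, further NADPH and then DTNB were added to start the reaction. Finally, TNB absorbance was monitored kinetically.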
Pf growth 48h: P. falciparum growth inhibition at 48 hours (one generation); P. falciparum luciferase growth in erythrocytes, 48 h; Potency, µM (top dose mostly 28.7 µM), for inactives: top-dose activity change, negative = inhibition, hits mostly inhibitors; 310,000 tested, 5.9% active; further: potency means the concentration at half of the fitted maximal effect; on the % scale 0 is the no-effect control and ±100 the full control effect
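Erythrocytes infected with P. falciparum carrying an integrated firefly luciferase reporter (2% hematocrit, 0.1% parasitemia final) were exposed to compounds in RPMI 1640 with 0.5% Albumax at 37 C, 5% CO2. Growth inhibition was scored as reduced luminescence.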
NS1 function inh: inhibitors of influenza NS1 protein function | Potency, µM (titrated, usually from 46.1 µM), without a hit: at the highest dose activity, positive = more growth | 270,000 tested, 0.4% active | AID 2326; calls by dose curve; further: potency means the concentration at half of the fitted maximal effect; actives are rising curves; nearly all actives have a fitted effect of over 50% in size
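A cell-based growth assay was used: compounds that relieve NS1-induced slow growth of budding yeast raise OD600. Assay medium was yeast nitrogen base with ammonium sulphate and -URA supplement, pH 6.0, with 2% galactose.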
Cycloheximide cs: counter-screen for Shiga toxin inhibitors: cycloheximide protein synthesis inhibition; max response, %; 300,000 tested, 12% active; cell reporter, cycloheximide protein synthesis inhibition counterscreen; in the data active means max response mostly above about 13%, no sharp cut-off; inactive means mostly below about 14%; further: read at 38.3 µM for the half of the compounds with a filed dose; 0% is about no effect
Shiga inhibitor: inhibitors of Shiga toxin in Vero cells | Vero cells, Shiga toxin protein synthesis inhibition reporter | inhibition, % at 38.7 µM | 290,000 tested, 9.2% active | AID 2315; in the data active means inhibition mostly above about 28%, no sharp cut-off; inactive means mostly below about 43%; further: 0% is about no effect
Pf growth 96h: P. falciparum growth inhibition at 96 hours; P. falciparum luciferase reporter growth, 96 h; Potency, µM (titrated, usually from 28.7 µM), for the others: top-dose activity change, negative = inhibition, most hits filed as inhibitors; 320,000 tested, 6.9% active; further: potency means the concentration at half of the fitted maximal effect; on the % scale 0 is the no-effect control and ±100 the full control effect
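P. falciparum expressing integrated firefly luciferase, in erythrocytes at 2% hematocrit, 0.05% parasitemia, incubated with compounds 96 h at 37 C, 5% CO2. Growth inhibition read as loss of luminescence; two-generation exposure targets delayed-death apicoplast inhibitors.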
* hit, by the source's call; ? = inconclusive; . = not tested or not shown; + = active, no number. Unless noted, the call rests on the fitted dose curve; in most records, active means well fitted curve in the direction sought with a large enough effect; inconclusive means small, poorly fitted or top-dose-only effect, or another doubt; inactive means no such curve, though single readings can be large; an effect the other way counts as inactive or inconclusive.

SMILES	Sm TGR block	Pf growth 48h	NS1 function inh	Cycloheximide cs	Shiga inhibitor	Pf growth 96h
COc1cccc(-c2nc(-c3ccccc3)no2)c1	0.8%	270.7%	-63.3%	36.7*	63.0*	?
O=C(CN1CCC(NC(=O)c2ccccc2Cl)CC1)NCc1ccccc1	0.6%	?	7.4%	-3.6	10.9	12.2%
Cc1ccccc1NC(=O)NCCc1ccc(Cl)cc1	.	?	-1.1%	6.9	21.6	28.4%
COC(=O)c1sccc1S(=O)(=O)N1CCCC(N(C)CCc2ccccn2)C1 (stereo unspecified)	-21.2%	-6.4%	1.8%	0.5	1.9	?
CCOC(=O)c1c(C)[nH]c(C)c1S(=O)(=O)N1CCN(c2ccccc2OC)CC1	-8.5%	.	.	.	.	.
CC1CCN(C(=O)c2ccc3c(c2NCCO)C(=O)c2ccccc2C3=O)CC1	25.0%	?	1.1%	3.0	-4.3	.
O=CN1CCCN(C(=O)CC2C(=O)NCCN2Cc2cccc(Oc3ccccc3)c2)CC1 (stereo unspecified)	12.6µM*	-3.6%	2.4%	-2.2	-7.8	?
COc1ccccc1CNCC(O)Cn1c2ccccc2c2ccccc21 (stereo unspecified)	-1.4%	1.47µM*	-11.7%	-10.9	-26.9	2.08µM*
CC1CCCCC12NC(=O)N(CC(=O)N1CCN(C(=O)c3ccco3)CC1)C2=O (stereo unspecified)	-24.0%	0.5%	.	.	.	-0.5%
N#CCC(=O)NNC(=S)Nc1ccccc1C(F)(F)F	-2.2%	24.9%	7.0%	4.9	8.8	-3.9%
Cc1nccn1Cc1ccc(Cl)nc1	-2.9%	10.4µM*	.	5.5	-9.8	?
Cc1cccc(OCC(=O)Nc2ccc(N3CCN(C(=O)c4ccco4)CC3)cc2)c1	12.2%	9.28µM*	-3.4%	-2.3	17.3	4.0%
C/C(=N\NC(=O)c1ccc(C)cc1C)c1ccc(-n2ccnc2)cc1	-4.5%	-6.7%	-0.1%	26.6*	34.5	?
O=C(Cc1c(F)cccc1Cl)N1CCCC1	-1.8%	3.0%	-3.6%	-1.1	-6.6	-26.8%
O=C(c1cccc(C(=O)N(c2ccccn2)C2CCCCC2)c1)N(c1ccccn1)C1CCCCC1	7.6%	11.7µM*	6.0%	-5.9	42.5	-27.1%
CCC(C)(C)NC(=O)Cc1ccccc1OC	5.3%	.	0.1%	-5.5	-6.4	0.3%
CCCCn1c2ccccc2c2nnc(SCC(=O)NC3=NN=C(c4ccccc4)CS3)nc21	2.8%	2.94µM*	4.2%	4.8	-13.8	?
Cc1ccc(/C=C/c2onc(C)c2S(=O)(=O)N2CCC(C(=O)N3CC(C)Oc4ccccc43)CC2)cc1 (stereo unspecified)	9.1%	.	.	.	.	.
CCC1CN(C(=O)Nc2cc(Cl)ccc2C(=O)OC)c2ccccc2S1 (stereo unspecified)	-5.0%	.	.	.	.	.
Cc1onc(-c2ccccc2)c1C(=O)n1nnc2ccccc21	17.8µM*	17.1%	-89.4%	-0.6	-1.3	51.3%
COc1cc(Nc2ccc(C)cc2)c([N+](=O)[O-])nc1[N+](=O)[O-]	25.1µM*	?	6.0%	-1.7	9.4	25.3%
COC(=O)C(CC(C)C)NC(=O)C(N)Cc1ccccc1 (stereo unspecified)	7.1%	14.6%	14.5%	2.0	-5.6	174.3%
Cc1cccc(NC(=O)c2onc3c2CCCC3)c1C	-16.4%	183.5%	-14.3%	33.3*	116.1*	174.2%
O=C1c2ccccc2C2(c3ccc(Cl)cc3)NCCN12 (stereo unspecified)	31.7%	-14.5%	-1.3%	-4.2	-15.7	13.1µM*
COc1ccc(C(c2nnnn2C(C)(C)C)N2CCN(C(=O)c3ccco3)CC2)cc1 (stereo unspecified)	-14.3%	-32.5%	-0.8%	-6.0	-2.4	-19.7%
SMILES	Sm TGR block	Pf growth 48h	NS1 function inh	Cycloheximide cs	Shiga inhibitor	Pf growth 96h
COc1cccc(-c2nc(-c3ccccn3)no2)c1	7.5%	33.6%	-17.9%	-10.5	-24.9	?
COc1cccc(OC)c1OCc1cc(C2C3CCCC=C3C(C#N)=C(N)C2(C#N)C#N)c(C)cc1C (stereo unspecified)	39.8µM*	?	16.9%	5.4	-3.4	9.28µM*
CCCC(=O)Nc1ccc(NC(=O)c2cccc(OC)c2)nc1	12.5%	99.5%	-6.8%	33.1*	119.2*	?
COCCCNC(=O)CN1CCN(Cc2ccc(Cl)cc2)C1=O	-25.1%	.	-1.2%	-4.8	-10.2	?
O=C(c1ccccc1)n1nnc2ccccc21	15.8µM*	21.4%	5.9%	1.3	23.7	26.1%
COc1ccc(-c2cc(-c3nnc(COC(=O)c4ccncc4)o3)c3ccccc3n2)cc1OC	10.5%	11.7µM*	.	12.2	-17.5	?
C=CC1CN2CCC1CC2C(OC(=O)OCC)c1ccnc2ccc(OC)cc12 (stereo unspecified)	.	1.69µM*	.	.	.	0.757µM*
